Screening results as filed in PubChem.
Hits are enriched below; roughly 3.2% of the tested compounds scored in any of these assays.
SKN-1 inh – C. elegans SKN-1 inhibition | C. elegans VP596 Pgst-4::GFP/RFP ratio, acrylamide-induced, 24 h | inhibition, % at 21.8 µM | 0.49% of 360,000 active | AID 624304;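 active = interference check ratio from 0.5 to 1.5 plus GFP to RFP signal ratio inhibition reaching or exceeding a fixed threshold, cut at about 30% in these data, passing the limit was not always enough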
MEKK2mut PB1 HTS – signal of MEK5 binding to mutant human MEKK2 PB1 domain. 0.35% of 290,000 active. bead flow cytometry, Alexa488-MEK5 binding to MEKK2 mutant. percent response, % at 10 µM. AID 1530; in the data active = percent response above about 24%, passing the limit was not always enough
MEKK3 PB1 HTS – raises or lowers MEK5 binding to the human MEKK3 PB1 domain; 1.4% of 290,000 active; AID 1529; Q99759; binding response (% of control), % at 10 µM; bead-based flow cytometry, Alexa488-MEK5 binding to MEKK3; actives lie on both sides; 0 = blocked by unlabeled MEK5, 100 = vehicle;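 active = binding response more than 3 SD above or below the average of its plate-row segment, actives on both sides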;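 also: Alexa488 bead fluorescence after subtracting the streptavidin-only scavenger bead signal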
Target sequence (Q99759 whole entry, looked up, the tested form may be a part): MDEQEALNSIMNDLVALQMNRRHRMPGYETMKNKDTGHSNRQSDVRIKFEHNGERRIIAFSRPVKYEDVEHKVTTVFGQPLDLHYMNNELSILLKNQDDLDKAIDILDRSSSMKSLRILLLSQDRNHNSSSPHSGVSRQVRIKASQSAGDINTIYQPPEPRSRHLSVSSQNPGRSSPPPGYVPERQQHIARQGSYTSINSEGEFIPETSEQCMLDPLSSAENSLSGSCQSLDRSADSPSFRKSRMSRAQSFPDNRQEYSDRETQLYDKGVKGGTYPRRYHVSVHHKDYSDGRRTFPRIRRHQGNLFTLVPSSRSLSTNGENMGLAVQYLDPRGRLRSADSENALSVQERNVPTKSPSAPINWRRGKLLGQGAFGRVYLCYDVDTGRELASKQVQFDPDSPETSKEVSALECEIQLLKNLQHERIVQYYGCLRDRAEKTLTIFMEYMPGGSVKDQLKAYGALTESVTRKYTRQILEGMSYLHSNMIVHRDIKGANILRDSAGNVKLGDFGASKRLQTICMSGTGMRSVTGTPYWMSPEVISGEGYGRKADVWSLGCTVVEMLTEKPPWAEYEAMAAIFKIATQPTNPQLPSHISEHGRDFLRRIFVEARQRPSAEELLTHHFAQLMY
NRP1-CendR mod – alters CendR peptide binding to human NRP-1 | 0.85% of 360,000 active | FAM-RPARPAR peptide binding to NRP-1, fluorescence polarization | inhibition, % at 25 µM | AID 602438 | O14786;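 active = inhibition or corrected inhibition above about 18%, plus a signal ratio from 0.5 to 1.5, limit read from the data, passing the limit was not always enough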
MEKK2 WT-MEK5 – raises or lowers MEK5 binding to wildtype human MEKK2 PB1 domain. bead flow cytometry, Alexa488-MEK5 binding to MEKK2 WT; actives lie on both sides. Q9Y2U5. binding response (% of control), % at 10 µM. 1.1% of 290,000 active. AID 1531; in the data active = binding response below about 67% or above about 130%
Large screens that a line does not name were inactive.

CC1(C)CCC/C(=C\c2ccccc2)C1=O	NRP1-CendR mod 19.7 (no result: MEKK2mut PB1 HTS, MEKK3 PB1 HTS, MEKK2 WT-MEK5)
COc1cc2c(cc1NC(=O)c1cc(-c3ccncc3)nc3ccccc13)oc1ccccc12	MEKK2 WT-MEK5 16.0
O=C(c1cc(-c2ccc(Cl)cc2)on1)N1CCc2ccccc2C1	none
Cc1ccc(CSc2nc3ccccc3c(=O)n2Cc2ccco2)cc1	SKN-1 inh 38.3
Cc1c(Cl)cccc1N=c1c([N+](=O)[O-])nn(-c2ccccc2)n1O	SKN-1 inh 52
O=C(/C=C/c1ccc(O)c(O)c1)c1ccc(S(=O)(=O)N2CCCCCC2)cc1	NRP1-CendR mod 22
COc1ccc(S(=O)(=O)NC2CC2)cc1Br	NRP1-CendR mod 27.1
CCC(C(=O)NC1CCCC1)n1c(-c2cc3ccccc3[nH]2)nc2ccccc21 (stereo not drawn)	none (no result: MEKK2mut PB1 HTS, MEKK3 PB1 HTS, MEKK2 WT-MEK5)
CC(C)(C)OC(=O)NCC12C=CC(O1)C1C(=O)N(Cc3ccccc3)C(=O)C12 (stereo not drawn)	SKN-1 inh 37
CC(C)(CO)NCc1ccccc1OCC(=O)Nc1ccccc1	none (no result: MEKK2mut PB1 HTS, MEKK3 PB1 HTS, MEKK2 WT-MEK5)
C=CCC1NS(=O)(=O)OC(CCc2ccccc2)C1O (stereo not drawn)	none
Cc1oc2c(CN3CCCC3)c(O)ccc2c(=O)c1-c1ccc(Cl)cc1	none
O=C(NCc1ccccc1)C(c1ccc(-c2ccccc2)cc1)N1CCN(CCN2CCOCC2)CC1 (stereo not drawn)	none (no result: MEKK2mut PB1 HTS, MEKK3 PB1 HTS, MEKK2 WT-MEK5)
COc1cc(/C=N/NC(=O)C2COc3ccccc3O2)ccc1O (stereo not drawn)	none
CCOc1ccc2c(=O)c(Oc3ccccc3OCC)coc2c1	SKN-1 inh 36
COc1ccc(C(CCNCc2ccc(OC)c(OC)c2)c2ccc(F)cc2)cc1 (stereo not drawn)	none
O=C(Nc1cccc([N+](=O)[O-])c1)C1C2CC/C=C\CCC21 (stereo not drawn)	NRP1-CendR mod 41
CCN1CCN(CCCNC(=O)c2cc3c(=O)[nH]c4ccccc4c3s2)CC1	none
Cc1c(C(=O)N(C)Cc2ccccc2)oc2ccc(S(=O)(=O)N3CCCC3)cc12	NRP1-CendR mod 24.6
CCOC(=O)[C@]12CCC=C1N(Cc1ccco1)C(=O)[C@H](CC(=O)N1CCCCC1)C2	none (no result: MEKK2mut PB1 HTS, MEKK3 PB1 HTS, MEKK2 WT-MEK5)
COc1ccc(C2CC(c3ccccc3)Nc3nc(NC(=O)c4cccs4)nn32)cc1 (stereo not drawn)	NRP1-CendR mod 31
COc1ccc(C2=NN(C(C)=O)C(c3cccs3)C2)cc1OC (stereo not drawn)	none
O=C(c1cc(-c2ccccc2)on1)N1CCc2ccccc2C1	SKN-1 inh 37.5
COc1ccc(NC(=O)COc2nsnc2N2CCOCC2)cc1	none
O=C(N[C@H]1c2ccccc2C[C@H]1O)[C@H]1O[C@@H](n2ccc(=O)[nH]c2=O)[C@H](O)[C@@H]1O	none (no result: MEKK2mut PB1 HTS, MEKK3 PB1 HTS, MEKK2 WT-MEK5)
CCN(CCn1cccn1)C(=O)c1ccc2nc(Cc3ccc(OC)cc3)oc2c1	none
COc1ccc(CN(C)C(=O)C2CCN(S(=O)(=O)c3cccs3)CC2)cc1F	none (no result: MEKK2mut PB1 HTS, MEKK3 PB1 HTS, MEKK2 WT-MEK5)
Cc1nc2ccc(Cl)cc2c(-c2ccccc2)c1CC(=O)O	none
CCOC(=O)N1CCC(N(CCN(C)C)C(=S)Nc2ccccc2OC)CC1	none
CCN(CC)CCNC(=S)Nc1ccc2nc(N3CCN(C)CC3)cc(C)c2c1	none
CCN(CC)CCn1c(=O)n(-c2ccc(Cl)cc2)c(=O)c2c3c(sc21)CN(C)CC3	none
Cc1cc(Cl)ccc1OCC(=O)Nc1ccccc1N1CCOCC1	none
O=C(NCc1cccc(F)c1)c1cccc(OC2CCN(C(=O)C3CC3)CC2)c1	NRP1-CendR mod 24.0
O=C(Nc1ccc(OC(F)F)c(Cl)c1)C(c1ccccc1)c1ccccc1	MEKK3 PB1 HTS 147.0
COc1cc2c(cc1OC)C(=O)C(Br)CC2 (stereo not drawn)	NRP1-CendR mod 26 (no result: MEKK2mut PB1 HTS, MEKK3 PB1 HTS, MEKK2 WT-MEK5)
CC(C)NS(=O)(=O)c1ccc2c(c1)oc(=O)n2C	NRP1-CendR mod 21.9
Cc1c(C(=O)Nc2cccc(C(F)(F)F)c2)oc2ccc(S(=O)(=O)N3CCOCC3)cc12	SKN-1 inh 36.3
O=C(/C=C/c1cccc(O)c1)c1ccc(N2CCOCC2)cc1	MEKK2 WT-MEK5 -4.0
Cn1c(Cc2ccccc2)nnc1SCC(=O)Nc1ccc2c(c1)OCO2	SKN-1 inh 46.2
CC(=O)Nc1ccccc1N(CC(O)Cn1c2ccccc2c2ccccc21)S(=O)(=O)c1ccc(C)cc1 (stereo not drawn)	MEKK3 PB1 HTS 138.0
